Where “and” joins values, the source holds several entries; their conditions need not be identical. Equal values may be shown once. Screen size: about 5,500 compounds; about 2,000 (36%) were called active. Inconclusive results (about 18%) are left out. No stated cut-off is given here; in the data, active means normalized growth mostly below about 0.91 (no sharp cut-off); inconclusive means no clear call, values can overlap the other calls; inactive means mostly above about 0.92. Some of the results follow.
Experiment: chemical genetic growth profiling, strain panel (AID 1159580);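 further: tested at 20 µM; growth read once vehicle control cultures reached saturation at 30 °C; 1 = growth at the plate median or of vehicle wells; lower values mean less growth of the strain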
Details: S. cerevisiae deletion strains, growth OD

Measured: normalized growth

c1ccc2c(c1)CN1CCCC1=N2
active: locus YBR021W, strain FUR4, hits give low values 1.19 [resistant]
inactive: locus YAL021C, strain ccr4, hits give low values 0.998 | locus YAL026C, strain drs2, hits give low values 1 | locus YAL030W, strain snc1, hits give low values 1 | locus YBL061C, strain skt5, hits give low values 0.999 | locus YBR009C, strain hhf1, hits give low values 0.987 | locus YBR023C, strain chs3, hits give low values 1 | locus YBR171W, strain sec66, hits give low values 1 | locus YBR229C, strain ROT2, hits give low values 1.01 | locus YBR231C, strain swc5, hits give low values 0.997 | locus YBR279W, strain paf1, hits give low values 0.996 | locus YCL011C, strain gbp2, hits give low values 1.01 | locus YCL016C, strain dcc1, hits give low values 0.997 | locus YCL029C, strain bik1, hits give low values 0.972 | locus YCL061C, strain MRC1, hits give low values 1.01 | locus YCL069W, strain vba3, hits give low values 1 | locus YCR088W, strain abp1, hits give low values 0.998 | locus YDL005C, strain med2, hits give low values 0.993 | locus YDL035C, strain GPR1, hits give low values 1.03 | locus YDL040C, strain nat1, hits give low values 1 | locus YDL074C, strain BRE1, hits give low values 1.01 | locus YDL101C, strain DUN1, hits give low values 0.99 | locus YDL134C, strain PPH21, hits give low values 1.01 | locus YDL185W, strain tfp1, hits give low values 0.971 | locus YDL192W, strain arf1, hits give low values 0.985 | locus YDR001C, strain nth1, hits give low values 0.992 | locus YDR069C, strain doa4, hits give low values 1 | locus YDR101C, strain arx1, hits give low values 0.978 | locus YDR137W, strain rgp1, hits give low values 1.01 | locus YDR150W, strain NUM1, hits give low values 0.998 | locus YDR159W, strain sac3, hits give low values 0.991 | locus YDR162C, strain NBP2, hits give low values 1.02 | locus YDR195W, strain ref2 0.968 | locus YDR297W, strain sur2, hits give low values 1 | locus YDR318W, strain mcm21, hits give low values 0.988 | locus YDR334W, strain swr1, hits give low values 0.999 | locus YDR335W, strain msn5, hits give low values 1.01 | locus YDR388W, hits give low values 0.989 | locus YDR392W, strain spt3, hits give low values 0.919 | locus YDR502C, strain sam2, hits give low values 0.988 | locus YEL003W, strain gim4, hits give low values 0.999 | locus YEL037C, strain rad23, hits give low values 0.999 | locus YEL061C, strain CIN8 (second series), hits give low values 0.996 | locus YEL061C, strain CIN8, hits give low values 1 | locus YER015W, strain faa2, hits give low values 0.998 | locus YER016W, strain bim1, hits give low values 1 | locus YER110C, hits give low values 0.967 | locus YER111C, strain swi4, hits give low values 1 | locus YER155C, strain BEM2 (second series), hits give low values 1 | locus YER155C, strain BEM2, hits give low values 0.993 | locus YER167W, strain BCK2, hits give low values 1 | locus YFR010W, strain ubp6, hits give low values 1 | locus YGL078C, strain dbp3, hits give low values 0.993 | locus YGL086W, strain mad1, hits give low values 0.967 | locus YGL167C, strain pmr1, hits give low values 0.995 | locus YGL173C, strain kem1, hits give low values 0.997 | locus YGL227W, strain vid30, hits give low values 0.993 | locus YGL240W, strain doc1, hits give low values 1.01 | locus YGL248W, strain PDE1, hits give low values 1 | locus YGL253W, strain hxk2, hits give low values 1 | locus YGR078C, strain PAC10, hits give low values 1.01 | locus YGR135W, strain pre9, hits give low values 0.998 | locus YGR229C, strain SMI1, hits give low values 1.03 | locus YGR252W, strain gcn5, hits give low values 1.1 | locus YHR013C, strain ard1, hits give low values 0.983 | locus YHR027C, strain rpn1, hits give low values 1.01 | locus YHR030C, strain SLT2, hits give low values 1.01 and 0.994 | locus YHR079C, strain IRE1 (second series), hits give low values 0.97 | locus YHR079C, strain IRE1, hits give low values 1.02 | locus YHR094C, strain hxt1, hits give low values 0.991 | locus YHR129C, strain ARP1, hits give low values 0.995 | locus YHR142W, strain chs7, hits give low values 1.01 | locus YHR200W, strain rpn10, hits give low values 0.979 | locus YIL066C, strain RNR3, hits give low values 1.01 | locus YIL073C, strain SPO22, hits give low values 0.906 | locus YIL125W, strain kgd1, hits give low values 0.989 | locus YIR030C, strain dcg1, hits give low values 0.985 | locus YJL092W, strain hpr5, hits give low values 0.995 | locus YJL095W, strain BCK1 (second series), hits give low values 1 | locus YJL095W, strain BCK1, hits give low values 1 and 0.988 | locus YJL115W, strain asf1, hits give low values 1 | locus YJL129C, strain trk1, hits give low values 1.01 | locus YJL134W, strain LCB3, hits give low values 1.01 | locus YJL154C, strain vps35, hits give low values 0.996 | locus YJL164C, strain tpk1, hits give low values 1.01 | locus YJL166W, strain qcr8, hits give low values 1 | locus YJL168C, strain set2, hits give low values 0.98 | locus YJL187C, strain SWE1 (second series), hits give low values 0.99 | locus YJL187C, strain SWE1, hits give low values 1 | locus YJR043C, strain POL32, hits give low values 1.06 | locus YJR066W, strain TOR1, hits give low values 0.989 | locus YKL009W, strain mrt4, hits give low values 0.955 | locus YKL068W, hits give low values 0.984 | locus YKL085W, strain MDH1 (second series), hits give low values 0.981 | locus YKL085W, strain MDH1, hits give low values 0.981 | locus YKL160W, strain elf1, hits give low values 1 | locus YKL190W, strain CNB1, hits give low values 1.01 | locus YKR001C, strain vps1, hits give low values 0.98 | locus YKR026C, strain gcn3, hits give low values 0.992 | locus YKR091W, strain srl3, hits give low values 0.994 | locus YLL001W, strain dnm1, hits give low values 0.988 | locus YLL026W, hits give low values 0.996 | locus YLL041C, strain sdh2, hits give low values 0.996 | locus YLR027C, strain aat2, hits give low values 1.01 | locus YLR039C, strain RIC1, hits give low values 1.01 | locus YLR058C, strain SHM2, hits give low values 1 | locus YLR102C, strain apc9, hits give low values 0.981 | locus YLR113W, strain HOG1, hits give low values 0.973 | locus YLR221C, strain rsa3, hits give low values 0.999 | locus YLR258W, strain gsy2, hits give low values 1 | locus YLR262C, strain YPT6 (second series), hits give low values 1.02 | locus YLR262C, strain YPT6, hits give low values 1.04 | locus YLR268W, strain sec22, hits give low values 0.951 | locus YLR320W, strain mms22, hits give low values 1.01 | locus YLR330W, strain CHS5, hits give low values 0.996 | locus YLR342W, strain FKS1 (second series), hits give low values 1.08 | locus YLR342W, strain FKS1, hits give low values 1.01 | locus YLR357W, strain rsc2, hits give low values 0.991 | locus YLR370C, strain arc18, hits give low values 1.01 | locus YLR371W, strain rom2, hits give low values 0.965 | locus YLR384C, strain iki3, hits give low values 0.988 | locus YLR418C, strain cdc73, hits give low values 1 | locus YML016C, strain PPZ1, hits give low values 1 | locus YML032C, strain rad52, hits give low values 1.01 | locus YML120C, strain ndi1, hits give low values 1.01 | locus YML124C, strain tub3, hits give low values 1 | locus YMR058W, strain fet3, hits give low values 1 | locus YMR078C, strain ctf18, hits give low values 0.959 | locus YMR125W, strain sto1, hits give low values 1.01 | locus YMR129W, hits give low values 0.976 | locus YMR205C, strain PFK2, hits give low values 0.99 | locus YMR223W, strain ubp8, hits give low values 0.992 | locus YMR231W, strain pep5, hits give low values 0.996 | locus YMR263W, strain SAP30, hits give low values 0.991 | locus YMR307W, strain GAS1, hits give low values 1.21 | locus YNL067W, strain RPL9B, hits give low values 0.979 | locus YNL071W, strain lat1, hits give low values 1.01 | locus YNL153C, strain GIM3, hits give low values 1 | locus YNL183C, strain NPR1, hits give low values 0.967 | locus YNL209W, strain ssb2, hits give low values 1 | locus YNL233W, strain BNI4, hits give low values 1 | locus YNL248C, strain rpa49, hits give low values 1.01 | locus YNL250W, strain rad50, hits give low values 0.937 | locus YNL271C, strain bni1, hits give low values 0.989 | locus YNL298W, strain CLA4, hits give low values 0.996 | locus YNL307C, strain MCK1, hits give low values 0.972 | locus YNL322C, strain KRE1 (second series), hits give low values 1 | locus YNR049C, strain mso1, hits give low values 1 | locus YNR052C, strain pop2, hits give low values 0.992 | locus YOL006C, strain TOP1, hits give low values 0.918 | locus YOL012C, strain htz1 0.782 | locus YOL147C, strain pex11, hits give low values 0.995 | locus YOR001W, strain rrp6, hits give low values 1 | locus YOR061W, strain CKA2, hits give low values 0.998 | locus YOR069W, strain VPS5, hits give low values 0.998 | locus YOR070C, strain gyp1, hits give low values 0.993 | locus YOR080W, strain dia2, hits give low values 0.992 | locus YOR083W, strain WHI5, hits give low values 1 | locus YOR106W, strain vam3, hits give low values 1.02 | locus YOR136W, strain idh2, hits give low values 0.976 | locus YOR144C, strain elg1, hits give low values 1.01 | locus YOR184W, strain ser1, hits give low values 0.992 | locus YOR231W, strain MKK1, hits give low values 1.02 | locus YOR265W, strain rbl2, hits give low values 1.01 | locus YOR270C, strain vph1, hits give low values 1.02 | locus YOR290C, strain snf2, hits give low values 0.955 | locus YOR316C, strain cot1, hits give low values 0.98 | locus YPL051W, strain arl3, hits give low values 1.01 | locus YPL055C, strain LGE1, hits give low values 1 | locus YPL078C, strain atp4, hits give low values 1.01 | locus YPL106C, strain sse1, hits give low values 1.02 | locus YPL240C, strain hsp82, hits give low values 0.992 | locus YPL256C, strain CLN2, hits give low values 1 | locus YPR119W, strain clb2, hits give low values 0.966 | locus YPR141C, strain kar3, hits give low values 0.969 | locus YPR163C, strain tif3, hits give low values 0.997 | locus YPR167C, strain met16, hits give low values 0.976 | strain wtn01, hits give low values 0.957
